From PubChem BioAssay (Tox21)
Results filed as inconclusive are left out. Entries that show only a call come without a potency. Activity calls are given as the source filed them. The call rests on the fitted dose curve; in most records, active means well fitted activation curve with a large enough effect in the repeat runs; inconclusive means weak or mixed curves, or effect the other way; inactive means no such curve, though single readings can be large or run the other way.

test: qHTS assay to identify small molecule agonists of the retinoic acid receptor (RAR) signaling pathway (AID 1159553); details: C3RL4 RARE luciferase reporter, agonist, 6 h; series mostly up to 73.3 µM
Method in brief: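 Reporter readout comes from luciferase under RARE control in C3RL4 cells; compound exposure lasts 6 hr at 37 C in 5% CO2, and luminescence is recorded following a 30 min room-temperature incubation with reagent.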
Potency means the concentration at half of the fitted maximal effect.

SMILES	Potency
O=S(=O)(Oc1ccc(Cl)cc1Cl)c1ccccc1	68.6 µM (active)
CCCCCCCCCC(=O)O	inactive
CCc1ccccc1O	inactive
C[C@@H](O)[C@H]1C(=O)N2C(C(=O)O)=C(S[C@@H]3CN[C@H](C(=O)N(C)C)C3)[C@H](C)[C@H]12	inactive
Nc1c(S(=O)(=O)O)cc(Br)c2c1C(=O)c1ccccc1C2=O	inactive
NS(=O)(=O)c1cc2c(cc1Cl)NC=NS2(=O)=O	inactive
CC1(C)CC(N=C=O)CC(C)(CN=C=O)C1 (centres undefined)	inactive
O=Nc1ccc(O)cc1	inactive
NCc1cccc(CN)c1	inactive
C[C@@H]1O[C@@H](OC[C@H]2O[C@@H](Oc3c(-c4ccc(O)c(O)c4)oc4cc(O)cc(O)c4c3=O)[C@H](O)[C@@H](O)[C@@H]2O)[C@H](O)[C@H](O)[C@H]1O	inactive
CC(=O)CCc1ccccc1	inactive
c1ccc2ccccc2c1	inactive
Nc1nc2ncc(CNc3ccc(C(=O)N[C@@H](CCC(=O)O)C(=O)O)cc3)nc2c(=O)[nH]1	inactive
Cc1cc(O)cc(C)c1Cl	inactive
Nc1cc(-c2ccncc2)c[nH]c1=O	inactive
NC(=O)NNc1ccccc1	inactive
CCCCCCCCCCCCOCC1CO1 (centres undefined)	inactive
Oc1ccc2ccccc2c1	inactive
CCOC(=O)[C@H](CCc1ccccc1)N[C@@H](C)C(=O)N1Cc2ccccc2C[C@H]1C(=O)O	inactive
C=C1C2CCC(C2)C1(C)C (centres undefined)	inactive
Cc1cc(=O)[nH]c(C(C)C)n1	inactive
CCOC(=O)/C=C\C(=O)OCC	inactive
NC(=O)/N=N/C(N)=O	inactive
CNC[C@H](O)[C@@H](O)[C@H](O)[C@H](O)CO	inactive
COCC(=O)O	inactive
OC1CCCC1	inactive
CCCCCC/C=C/CCCCCCCC(=O)O	inactive
COC(=O)c1ccc(C(=O)OC)cc1	inactive
Clc1cc(Cl)c(Cl)cc1Cl	inactive
